PubChem BioAssay AID1259422 (The Scripps Research Institute Molecular Screening Center, 2018)
In all, about 640,000 compounds went through this assay and about 9,300 (1.5%) were called active. Rule as the data show it: active = inhibition above about 32%; inactive = the rest. Many of the other results were omitted from the sample, so actives are more common in it than they were.

assay: TEAD-YAP interaction inhibition, primary screen, TEAD-YAP interaction inhibitor project, luminescence, HEK-TIYL cells (AID 1259422); conditions: TEAD-Gal4/YAP UAS-luciferase luminescence, at 9.12 µM, stronger effect = higher value;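 also: 0% = median of test compound wells and 100% = reference inhibitor wells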

SMILES	inhibition
NC(=O)c1c(NC(=O)c2cc(=O)c3ccccc3o2)sc2c1CCCCC2	32.9% (active)
CCOc1ccc(C(=O)Nc2sc3c(c2C(N)=O)CC(C)CC3)cc1 (stereo not given)	2.83% (inactive)
O=C(Nc1ccc2ccccc2c1)c1ccc2c(c1)C(=O)N(N1C(=O)c3ccccc3C1=O)C2=O	2.19% (inactive)
COc1ccccc1NC(=O)C(=O)NCc1ccc(Cl)cc1	1.06% (inactive)
CCN1CCN(S(=O)(=O)c2ccc(F)c(C(=O)Nc3cccc(C)c3C)c2)CC1	3.75% (inactive)
CN(Cc1cccnc1)C(=O)c1cc(COc2ccc3ncccc3c2)on1	40.8% (active)
NC1=NC(=O)/C(=C\c2ccc3c(c2)OCO3)S1	46.8% (active)
CC(=O)c1c(C)oc2c1cc(NS(=O)(=O)c1ccc(C)cc1)c1ccccc12	62.9% (active)
Oc1c(C(Nc2ccccn2)c2cccnc2)ccc2cccnc12 (stereo not given)	14.9% (inactive)
Cc1sc2nc3n(c(=O)c2c1C)N=C(c1cccs1)CS3	50.3% (active)
Cn1c(C2COc3ccccc3O2)nc2ccc(-c3cn[nH]c3)cc21 (stereo not given)	-90.1% (inactive)
Cc1nc(NC(=O)c2ccoc2C)sc1C	-21.2% (inactive)
CC(Nc1nc2c(c(=O)[nH]c(=O)n2C)n1Cc1ccccc1)c1ccccc1 (stereo not given)	0.86% (inactive)
N#CC1=C(SCC(=O)Nc2nccs2)NC(=O)CC1c1cccs1 (stereo not given)	5.49% (inactive)
CC1=CN2C(=O)NC(C(F)(F)F)(C(F)(F)F)N=C2S1	-16.6% (inactive)
Cc1ccc(N2CCN(c3ncnc4c3cnn4-c3ccccc3)CC2C)cc1 (stereo not given)	9.96% (inactive)
COc1ccc(C)c(Cn2c(-c3nonc3N)nc3ccccc32)c1	53.5% (active)
N#Cc1c(NC(=O)c2cc3ccccc3c(=O)o2)sc2c1CCCCC2	4.91% (inactive)
O=c1oc2ccc(Br)cc2cc1-c1cn2c(n1)sc1ccccc12	2.88% (inactive)
Cc1ccc(S(=O)(=O)Nc2ccccc2C(=O)NN)cc1	12.8% (inactive)

SMILES	inhibition
CCOc1cccc(NC(=O)c2ccc(F)c(S(=O)(=O)N(CC)c3cccc(C)c3)c2)c1	-0.19% (inactive)
CCOc1ccc(NC(=O)c2ccc(F)c(S(=O)(=O)NC3CCCCCC3)c2)cc1	43.4% (active)
CCCCn1c(N)c(N2CCOCC2)c(=O)[nH]c1=O	2.71% (inactive)
CCOC(=O)c1ccccc1NS(=O)(=O)c1ccc(OC)cc1	46.5% (active)
O=C1CSC(c2ccc(F)c(F)c2)N1c1ccc(Br)cc1 (stereo not given)	-4.77% (inactive)
Cc1c(Cl)cccc1N1C(=O)C2C3CCC(C3)C2C1=O (stereo not given)	3.02% (inactive)
CC(C)(C)C(=O)Nc1ccc(C(=O)Nc2nccs2)cc1	53.9% (active)
COc1ccc(OC(C)C(=O)Nc2ccc(C(=O)OC(C)C)cc2)cc1 (stereo not given)	11.3% (inactive)
COc1ccccc1N1CCN(C(=O)CSc2nc3ccccc3c(=O)n2Cc2cccs2)CC1	-7.66% (inactive)
COC(=O)COc1ccc(/C=C2/NC(=O)N(c3ccccc3)C2=O)cc1OC	11.3% (inactive)
COC(=O)c1cc(S(=O)(=O)Nc2ccc(C(C)=O)cc2)cn1C	-5.94% (inactive)
COc1ccc2nc(/C(C#N)=C\c3ccc(N4CCOCC4)cc3)[nH]c2c1	-25.6% (inactive)
Cc1ccc(/C=C2/SC(=O)N(CCC(=O)O)C2=O)cc1	19.7% (inactive)
COc1ccc(-c2nc(Nc3cc(OC)c(OC)c(OC)c3)c3ncn(C(C)C)c3n2)cc1	23.6% (inactive)
O=C(Nc1cccc(Br)c1)c1ccccc1[N+](=O)[O-]	-3.71% (inactive)
CSc1ccccc1NC(=O)Cn1nc(C)c([N+](=O)[O-])c1C	-7.74% (inactive)
c1ccc(Cn2cc(-c3cnn4c(NCCc5cccnc5)ccnc34)cn2)cc1	-23.6% (inactive)
Cn1c(SCC(=O)Nc2nnc(-c3ccccc3)s2)nnc1-c1ccccc1	-17.2% (inactive)
Cc1occc1C(=O)Nc1ccc(NC(=O)c2ccoc2C)cc1	-68.2% (inactive)
COc1ccc(-c2nc(CSCC(=O)NC3CCCCCC3)c(C)o2)cc1OC	2.93% (inactive)

SMILES	inhibition
CCOc1ccccc1OCC(=O)OCc1ccccc1	2.74% (inactive)
Cc1cccc(Cn2c(NCc3ccc4c(c3)OCO4)nc3c2c(=O)n(C)c(=O)n3C)c1	3.24% (inactive)
Cc1cccc(N(CC(O)c2ccccc2)S(=O)(=O)c2ccc3c(c2)OCCO3)c1 (stereo not given)	2.94% (inactive)
CCOC(=O)c1ccccc1NC(=O)/C=C/c1ccc(OC)cc1	4.72% (inactive)
C/C(CC(C)C)=N\NC(=O)c1nnn(-c2nonc2N)c1-c1ccccc1	-8.99% (inactive)
COc1ccccc1CN(Cc1cc2cccc(C)c2n2nnnc12)C(=O)C1CC1	6.49% (inactive)
COc1ccc(CNS(=O)(=O)c2ccc(Oc3ccc(S(=O)(=O)NCc4ccc(OC)cc4)cc3)cc2)cc1	55.4% (active)
O=C(Nc1cccc(N2CCC(NCCc3ccco3)CC2)c1)c1ccncc1	-5.63% (inactive)
Cc1nn(C(=O)N(C)c2ccccc2)c(C)c1Br	5% (inactive)
O=C(Nc1ccc(Cl)c(S(=O)(=O)c2ccc(Cl)cc2)c1)c1cc(Br)cc(Br)c1O	-6.46% (inactive)
Clc1nc(NCCN2CCOCC2)c2ncn(-c3ccccc3)c2n1	-5.11% (inactive)
CCCOc1ccc(N2C(=O)CC(N(CCC34CC5CC(CC(C5)C3)C4)C(C)=O)C2=O)cc1 (stereo not given)	1.87% (inactive)
Cc1ccc(-c2nc(-c3ccccc3Cl)no2)cc1	-58.6% (inactive)
CN(C)c1cc(-c2nnc(SCc3ccccn3)n2C)nc(N(C)C)n1	1.09% (inactive)
COc1ccc2occ(C(=O)c3ccc(N=C(C)N(C)C)cc3)c2c1	-23.4% (inactive)
CC1CCc2c(sc(NC(=O)c3cc4ccccc4oc3=O)c2C#N)C1 (stereo not given)	11.2% (inactive)
O=C(NCCOc1ccccc1)c1cc(NC2CCN(Cc3ccccc3)CC2)nc2ccccc12	10.3% (inactive)
OC(COc1ccccc1CNCCN1CCCCC1)CN1CCc2ccccc2C1 (stereo not given)	2.84% (inactive)
COc1ccc(Cl)cc1NC(=S)NC(C)c1ccncc1 (stereo not given)	2.52% (inactive)
CCC1CN(Cc2cn(CC)nc2C)Cc2cc(OC)ccc2O1 (stereo not given)	4.73% (inactive)
